# In the supplement of paper PMC11417369:
# ± gives the standard deviation of the averaged measurements. Whole data set: some 25,000 sequences, median “ln(normalized median fluorescence intensity)” near 8.6, cut for the highest 2% near 10. The list comes from a sample in which the highest values are over-represented; it also holds similar and randomly drawn sequences.
# Tested on: PfAP2-EXP AP2 domain (GST-tagged)
# Experiment: gcPBM binding intensity (ln(normalized median fluorescence intensity)); higher = stronger DNA binding
# Summary of the method: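 The binding buffer was 1× PBS containing 1% milk, 0.2 mg/ml BSA, 0.5% salmon testes DNA and 0.03% Triton X-100. In it, GST-tagged P. falciparum DNA-binding domains expressed in E. coli were applied for 1 h to an Agilent 4 × 180k array of primer-extended double-stranded 36-bp intergenic genomic probes plus negative controls. Binding intensity, read with Alexa488 anti-GST antibody and a 488 nm scan, is the highest Masliner-normalised natural-log median intensity across replicate spots of either probe orientation.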
row,Sequence,gcPBM binding intensity (ln)
1,TGCTTTTATTTCTTCACACATATGTAAAAAAAAGAA [CACACA_site5906],8.76 ± 0.42
2,CATAAATACATACATACACACATATATATATATATA [CACACA_site2106],10.2 ± 0.41
3,ATATATATATATAATGCACACATTATGAATTATGTA [CACACA_site3384],9.98 ± 0.26
4,ATATTTTATTATTGTTGTACTTTTTTTTGATTGTTT [XGTACX_site4090],8.81 ± 0.42
5,CACAAATATACAAATACACACAAATATACAAATACA [CACACA_site2385],8.7 ± 0.41
6,TTTTTTTATTATTCTTATATAAAAATTTTTTTTAAT [CACACA_negctrl_site159],8.27 ± 0.45
7,TTTGTTATGGTTTTCTCACACATATATATATATATA [CACACA_site4617],10.4 ± 0.36
8,TATTTAAAATATTAAATTTGTAAAGTTCGAGGGAAG [GTGCAC_negctrl_site337],8.52 ± 0.48
9,AATAAAATAAGAAGCACACAAATATTATATATAAAA [CACACA_site3980],8.78 ± 0.42
10,ATATATTTATTATTAGGTACACATATATATATATAT [XGTACX_site5045],10.2 ± 0.54
11,AAAAATTAGAAACACACACACATATATATATATATT [CACACA_site1042],8.71 ± 0.22
12,CCAAATTTATAAAGAACACACACATATATATATATA [CACACA_site7900],9.99 ± 0.4
13,ATTTTATTTTTTCACACACACATATATATATATATA [CACACA_site3334],10.2 ± 0.32
14,GCACAACATATATTATCACACACATATATATATATA [CACACA_site8619],10.3 ± 0.18
15,CAATATAAAATAAAATGTACTTGTAGTAAAGGGATA [XGTACX_site1452],8.79 ± 0.35
16,TGTATAAATATAATCACACATATATATATATATATA [CACACA_site4365],10.3 ± 0.73
17,TCATTTTATTTTTTCACACACACATATATATATATA [CACACA_site3333],10.1 ± 0.33
18,ATGGGACATATATATACACACATATATATATATATA [CACACA_site1202],10 ± 0.21
19,TAAATAATAATAAAATGTACATTATATATGTATATG [XGTACX_site8672],8.44 ± 0.36
20,TTATAAATATTCTTGGGTACTTAAGATGATATGTAA [XGTACX_site5496],8.34 ± 0.39
21,AAATATAAAAAAAAAAGTACTTTGTTACTTTTCTAT [XGTACX_site6034],8.04 ± 0.36
22,TCTATAAAGGAATATACACACATATATATATATATA [CACACA_site410],10 ± 0.26
23,AAAAAAAAAAAAAAAAGTACAAAAAGGAGAAAGATA [XGTACX_site7862],8.9 ± 0.47

row,Sequence,gcPBM binding intensity (ln)
1,AAAGTTGTTACGAACATACACACGAACATACTCACG [CACACA_site604],8.7 ± 0.69
2,GCCATTAATTTATACACACACATTATGATTTTTTAT [CACACA_site754],8.86 ± 0.28
3,AAAAAAAACAGACACACACACACATATACATACATA [CACACA_site2665],8.41 ± 0.38
4,ATATATATATATATATGTACATATATATATTATATT [XGTACX_site6303],10 ± 0.62
5,AGGTGCAAAAATAAAACATGCAAAAATAAAAATGAA [TGCATGCA_site502],9.15 ± 0.44
6,AAAAAAAAAATATATATATATATATATATATATATA [GTGCAC_negctrl_site467],9.95 ± 0.53
7,TGCAAAAAAAAAAAAAAAAAATATATGGAAATATAT [GTGCAC_negctrl_site257],8.54 ± 0.19
8,ATATATATATATATATGTACACATATTATAAAAAAA [XGTACX_site8644],10.2 ± 0.32
9,AATAAATACACATACACACACGACGCTAGTATATGT [CACACA_site6627],8.29 ± 0.4
10,ATATAATAATTGTACACATGCACACACAAATATTAT [TGCATGCA_site204],8.9 ± 0.29
11,GTATAATATTCATATTCACACATTAAAATATATTTA [CACACA_site4879],8.49 ± 0.49
12,TTATAAAAGAAAAAAAAAAAAAAAAAAAAAAAAAAA [CACACA_negctrl_site1006],7.89 ± 0.43
13,TGGATTTTGTATTAATGTACATATATATATATATAT [XGTACX_site4442],10.2 ± 0.51
14,TAACTAAGGAATAATACACACAGAAATATAGATTTA [CACACA_site6293],8.41 ± 0.42
15,ATTATATATATATATAAACACACATAAATATAAATA [CACACA_site8291],8.56 ± 0.38
16,TATTTATATAGACACACACACATATATTTATATTTT [CACACA_site7240],8.52 ± 0.45
17,ATATATTTCTGTCAAGCACACATAATATTAATATAT [CACACA_site7993],8.86 ± 0.45
18,AAGAAAAAAAAAAAAACACACATATATTTATTTATA [CACACA_site7042],8.06 ± 0.47
19,AATTAAAAAATTATCACACATATATATATATATATA [CACACA_site5789],10.3 ± 0.52
20,TGTGCACGCATATACACACACAAATACAATGATAAA [CACACA_site6656],8.65 ± 0.36
21,ATTTAAAACAAAAGTAGTACGTCTAATAAATTCAAC [XGTACX_site4344],8.45 ± 0.34
22,AATATATACATACATACATGCATACATATATATAAC [TGCATGCA_site371],8.73 ± 0.23
23,ATATTTATGAAGTTCACACATATATATATATATATA [CACACA_site5954],10.3 ± 0.52
